Bioassay records (PubChem)
miR-122 inh = activators of miR-122 sensor in Huh7 cells; activation, % at 12.5 µM; Huh7 psiCHECK-miR122 Renilla luciferase sensor, 48 h; AID 623901; 0.14% of 340,000 active;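 active = mean activation of 30% or more, with every replicate also reaching 30%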;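 also: 0% = median of neutral control wells and 100% = median of positive control wells; higher luciferase signal means stronger suppression of miR-122 activity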
The depositor's hits bear a star. The full list was thinned out, with hits kept by preference.

SMILES | miR-122 inh
COCC(=O)N(C)C[C@H]1Oc2cc(Br)ccc2S(=O)(=O)N([C@@H](C)CO)C[C@H]1C | 7
CC(C)C#Cc1ccc2c(c1)O[C@H](CN(C)C(=O)CN(C)C)[C@H](C)CN([C@H](C)CO)S2(=O)=O | 10
C[C@@H]1CN([C@H](C)CO)S(=O)(=O)c2ccc(C#Cc3ccc(F)cc3)cc2O[C@H]1CN(C)S(C)(=O)=O | 3
CO[C@H]1CN(C)C(=O)c2cc(NC(=O)c3nc4ccccc4s3)ccc2OC[C@H](C)N(Cc2ccncc2)C[C@@H]1C | 3
COc1ccc(C(C)(C)C)cc1NS(=O)(=O)c1cccc2cccnc12 | -117
C[C@@H]1CN([C@@H](C)CO)C(=O)c2cccc(NS(=O)(=O)c3ccccc3)c2O[C@@H]1CN(C)Cc1ccc(C(=O)Nc2ccccc2N)cc1 | -181
COc1ccc(C#Cc2ccc([C@@H]3[C@@H](CO)N4CCCCN(C(=O)Nc5ccccc5)C[C@H]34)cc2)cc1 | 34*
CCCNC(=O)N(C)C[C@@H]1Oc2ncc(/C=C/c3ccccc3)cc2C(=O)N([C@H](C)CO)C[C@@H]1C | 5
COc1ccccc1S(=O)(=O)Nc1cccc(S(=O)(=O)N2CCCC2)c1 | -77
C[C@H]1CN([C@@H](C)CO)C(=O)c2cc(C#Cc3cccnc3)cnc2O[C@H]1CN(C)S(C)(=O)=O | -1
C[C@@H]1CN([C@H](C)CO)S(=O)(=O)c2ccc(/C=C/c3ccccc3)cc2O[C@H]1CN(C)C(=O)Nc1cccc(F)c1 | -16
CC1(C)CC(=O)c2cnc(NC(=O)c3ccco3)nc2C1 | 38*
COCC#Cc1cnc2c(c1)C(=O)N([C@@H](C)CO)C[C@H](C)[C@H](CN(C)Cc1ccccc1)O2 | 0
COc1cccc(NC(=O)N(C)C[C@H]2Oc3ncc(C#Cc4cccnc4)cc3C(=O)N([C@@H](C)CO)C[C@@H]2C)c1 | 5
Cc1c(NC(=O)NC2CCCCC2)cccc1[N+](=O)[O-] | -157
C[C@@H]1CN([C@@H](C)CO)S(=O)(=O)c2ccc(-c3ccc(C(=O)N(C)C)cc3)cc2O[C@@H]1CN(C)C | 2
C[C@@H]1CN([C@H](C)CO)S(=O)(=O)c2ccc(-c3ccc(C(=O)N(C)C)cc3)cc2O[C@@H]1CN(C)C | 4
CC(C)C(=O)Nc1ccc2c(c1)C(=O)N(C)[C@H]1CC[C@H](CC(=O)NCc3cccc(F)c3)O[C@@H]1CO2 | -300
CCCNC(=O)N(C)C[C@H]1Oc2cc(-c3ccccc3)ccc2S(=O)(=O)N([C@H](C)CO)C[C@H]1C | 1
C[C@H]1CN([C@@H](C)CO)S(=O)(=O)c2ccc(-c3ccncc3)cc2O[C@@H]1CN(C)Cc1ccccn1 | -7
C[C@H]1CN([C@@H](C)CO)C(=O)c2cc(-c3cccc(F)c3)cnc2O[C@@H]1CN(C)C(=O)c1cccc(F)c1 | 3
CC(=O)N(C)C[C@@H]1Oc2cc(C#C[C@@H](C)O)ccc2S(=O)(=O)N([C@H](C)CO)C[C@@H]1C | 4
Cc1ccc(S(=O)(=O)N(C)C[C@@H]2Oc3cc(-c4cccc(F)c4)ccc3S(=O)(=O)N([C@@H](C)CO)C[C@@H]2C)cc1 | 8
COc1cc(/C=N/Nc2nc(Nc3ccc(C)cc3)nc(-n3nc(C)cc3C)n2)cc(OC)c1OC | 47*
COCC(=O)N(C)C[C@H]1Oc2ncc(C#Cc3ccccc3OC)cc2C(=O)N([C@@H](C)CO)C[C@@H]1C | -2
SMILES | miR-122 inh
COc1ccc(S(=O)(=O)N(C)C[C@@H]2Oc3cc(-c4cccc(F)c4)ccc3S(=O)(=O)N([C@H](C)CO)C[C@H]2C)cc1 | 39*
C[C@@H]1CN([C@@H](C)CO)C(=O)Cc2cc(NC(=O)c3ccncc3)ccc2O[C@H]1CN(C)Cc1ccc(-c2ccccc2)cc1 | 32*
CCCCC(=O)NC(c1ccccc1OC)c1ccc2cccnc2c1O (stereo not given) | 46*
C[C@H](CO)N1C[C@H](C)[C@@H](CN(C)C(=O)c2cccnc2)Oc2ncc(-c3ccc(C(=O)N(C)C)cc3)cc2C1=O | -5
COc1ccccc1-c1cnc2c(c1)C(=O)N([C@H](C)CO)C[C@H](C)[C@@H](CN(C)C(=O)CN(C)C)O2 | 6
C[C@H](CO)N1C[C@H](C)[C@H](CN(C)Cc2ccc(C(=O)Nc3ccccc3N)cc2)Oc2ccc(NC(=O)Nc3ccc(F)cc3)cc2CC1=O | -267
CCC(=O)N(C)C[C@@H]1Oc2cc(C#C[C@@H](C)O)ccc2S(=O)(=O)N([C@@H](C)CO)C[C@@H]1C | 7
CO[C@@H]1CN(C)C(=O)c2cc(NC(=O)c3nc4ccccc4s3)ccc2OC[C@@H](C)N(Cc2ccncc2)C[C@@H]1C | 1
COc1ccc(OC)c(Nc2cc(C)nc3nc(C)nn23)c1 | -107
C[C@@H]1CN([C@H](C)CO)S(=O)(=O)c2ccc(C#CCN(C)C)cc2O[C@H]1CN(C)CC1CCCC1 | -22
COc1ccc(C#Cc2ccc3c(c2)O[C@@H](CN(C)C(=O)CN2CCOCC2)[C@@H](C)CN([C@H](C)CO)S3(=O)=O)cc1 | 36*
CCCC#Cc1cnc2c(c1)C(=O)N([C@H](C)CO)C[C@@H](C)[C@@H](CN(C)C(=O)C1CC1)O2 | 1
CN1C(=O)c2cc(NC(=O)c3cccs3)ccc2OC[C@@H]2O[C@@H](CC(=O)NCCN3CCCCC3)CC[C@H]21 | 83*
